# Reference: PubChem BioAssay
# Active and inactive are the calls of the source.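 How the source made its calls, unless noted: active means mean z-score across replicates of 1.96 or higher in either the MELAS or the Rieske mutant cell line; inactive means the rest.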
# Columns and labels:
# [1] = viability loss with induced miR-34 in A549 – imaging, A549 dox-inducible miR-34, nuclei and caspase counts, primary screen (AID 1347080;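 active means compounds whose cell count with miR-34 switched on is under 0.7 times the count with it off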; further: test concentration not given here); conditions: A549 miR-34 inducible, Hoechst nuclei count, 48 h
# [2] = MELAS cybrid and Rieske KO viability enhancers – cell-based, MELAS cybrids, Rieske KO mouse fibroblasts, CellTiter-Glo, primary screen (AID 1508586); conditions: low glucose;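 further: test concentration not given here; z relative to plate mean and SD of compound and empty wells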
# [3] = galactose survival enhancers in mitochondrial complex I cybrids – cell-based, galactose medium, ATP luminescence, primary screen (AID 1645843;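 active means z-score of at least 1.8 in each of two replicates, scored against plate mean and spread of sample wells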;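 further: positive z means more ATP and so rescue of galactose-driven cybrid death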); conditions: complex I mutant cybrid cells, 72 h, stronger effect = higher value
compound,measurement,setting,value
Nc1nc(-c2ccoc2)c2[nH]cnc2n1,fold change,"[1]; stronger effect = lower value, cell number ratio, induced over uninduced",0.933 (inactive)
same,fold change,[1]; measured here: relative caspase fold change +Dox/-Dox,1.81
same,cell count,"[1]; measured here: total cells with miR-34 induction, stronger effect = lower value",9520
same,cell count,[1]; measured here: total cells without miR-34 induction,10200
same,z-score,"[2]; MELAS cybrid survival, CellTiter-Glo 48 h, stronger effect = higher value",-0.0543 (inactive)
same,z-score,"[2]; Rieske KO mouse fibroblast survival, CellTiter-Glo 72 h",-0.319
same,z-score,[3],-0.485 (inactive)
